Structures are written as SMILES. Screen size: about 39,000 compounds; about 3,300 (8.5%) were called active. The entries come from a sample that favours actives as a whole.

For this assay, the system named is HepG2. Briefly: cytotoxicity call (relative viability < 0.9). Particulars: 10 µM.
Turning to `COc1ccccc1-c1cnc2c(c1)C(=O)N([C@H](C)CO)C[C@@H](C)[C@@H](CN(C)C(=O)c1ccncc1)O2`, the cytotoxicity call is “inactive”. In the case of `C[C@@H]1CCCCO[C@@H](CN(C)S(=O)(=O)c2ccc(Cl)cc2)[C@@H](C)CN([C@@H](C)CO)C(=O)c2cc(NS(=O)(=O)c3ccc(F)cc3)ccc2O1`, the cytotoxicity call is “active”.

As to `Cc1noc(C)c1S(=O)(=O)Nc1cccc2c1O[C@H](CN(C)S(=O)(=O)c1ccc(F)cc1)[C@@H](C)CN([C@H](C)CO)C2=O`, the cytotoxicity call is “inactive”. Take `C[C@@H]1CCCCO[C@H](CN(C)C(=O)Nc2cccc3ccccc23)[C@H](C)CN([C@@H](C)CO)C(=O)c2cc(NC(=O)c3ccncc3)ccc2O1`: the cytotoxicity call is “inactive”. Take `COc1ccc(S(=O)(=O)Nc2cccc3c2O[C@@H](CN(C)S(=O)(=O)c2ccc(F)cc2)[C@H](C)CN([C@@H](C)CO)C3=O)cc1`: the cytotoxicity call was “inactive”.

For `O=C(O)Cn1c(=O)oc2ccccc21`, the cytotoxicity call is “inactive”. `C[C@H]1CN([C@@H](C)CO)C(=O)c2cc(C#CC3CC3)cnc2O[C@H]1CN(C)S(=O)(=O)c1cccc(F)c1`: the cytotoxicity call is “inactive”. As for `C[C@@H]1CN([C@H](C)CO)C(=O)c2cccc(NC(=O)C3CCCCC3)c2O[C@H]1CN(C)C(=O)Nc1cccc2ccccc12`, the cytotoxicity call is “inactive”. With `CNCCC(Oc1ccc(C(F)(F)F)cc1)c1ccccc1.Cl` (stereo not drawn), the cytotoxicity call is “active”. For `COc1ccc(CN(C)C[C@@H]2OCCCC[C@H](C)Oc3ccc(NS(=O)(=O)c4ccc(F)cc4)cc3C(=O)N([C@H](C)CO)C[C@@H]2C)cc1` the value was “active”; for `CCCNC(=O)Nc1ccc2c(c1)OC[C@@H](C)N(Cc1ccc(-c3ccccn3)cc1)C[C@@H](C)[C@H](OC)CN(C)C2=O`, “inactive”; for `Cc1noc(C)c1S(=O)(=O)Nc1ccc2c(c1)CC(=O)N([C@@H](C)CO)C[C@@H](C)[C@H](CN(C)Cc1ccc(Oc3ccccc3)cc1)O2`, “inactive”. Take `COc1ccc(NC(=O)N(C)C[C@@H]2OCc3ccccc3-c3c(n(C)c4ccccc34)C(=O)N([C@@H](C)CO)C[C@@H]2C)cc1`: the cytotoxicity call is “inactive”.

Regarding `C[C@@H]1CN([C@@H](C)CO)C(=O)c2c(c3ccccc3n2C)-c2ccccc2CO[C@H]1CN(C)C(=O)Nc1cccc(C(F)(F)F)c1`, the cytotoxicity call was “active”. For `C[C@@H]1CCCCO[C@H](CN(C)C(=O)Nc2cccc3ccccc23)[C@H](C)CN([C@@H](C)CO)C(=O)c2cc(NC(=O)Cc3ccccc3)ccc2O1` the value was “inactive”; for `O=C(C[C@@H]1CC[C@H]2[C@@H](COC[C@@H](O)CN2C(=O)c2ccc3c(c2)OCO3)O1)NCCN1CCCCC1`, “active”. For `C[C@@H]1CN([C@@H](C)CO)C(=O)Cc2cc(NS(C)(=O)=O)ccc2O[C@@H]1CN(C)Cc1ccc(C(=O)O)cc1`, the cytotoxicity call is “inactive”. For `Cc1ccc(N2CC[C@@H](CN)C2)cc1` the value was “inactive”. Turning to `C[C@@H]1CN([C@H](C)CO)C(=O)c2cccc(NS(=O)(=O)c3cccs3)c2O[C@@H]1CN(C)Cc1ccncc1`, the cytotoxicity call is “inactive”. For `C[C@@H]1CN([C@@H](C)CO)C(=O)Cc2cc(NC(=O)C3CCCCC3)ccc2O[C@@H]1CN(C)Cc1ccc(C(F)(F)F)cc1` the value was “active”; for `N=C(N=C(N)N)NCCc1ccccc1`, “active”; for `C[C@H](CO)N1C[C@H](C)[C@@H](CN(C)Cc2ccc(Oc3ccccc3)cc2)Oc2ccc(NC(=O)Cc3cn(C)c4ccccc34)cc2C1=O`, “active”. With `C[C@@H]1CN([C@H](C)CO)C(=O)c2cc(NC(=O)Nc3ccc(F)cc3)ccc2O[C@@H](C)CCCCO[C@@H]1CN(C)Cc1ccc2c(c1)OCO2`, the cytotoxicity call is “inactive”. Consider `C[C@@H]1CN([C@H](C)CO)C(=O)c2cc(NC(=O)Cc3cn(C)c4ccccc34)ccc2O[C@@H]1CN(C)Cc1ccc(Cl)c(Cl)c1`, for which the cytotoxicity call is “active”.

With `NC(=O)CCCCC(N)=O`, the cytotoxicity call was “inactive”. For `C[C@H]1CCCCO[C@@H](CN(C)Cc2ccccc2)[C@@H](C)CN([C@@H](C)CO)C(=O)c2cc(NS(=O)(=O)c3ccc(Cl)cc3)ccc2O1` the value was “active”. Take `Cc1noc(C)c1S(=O)(=O)N(C)C[C@H]1Oc2ccc(NS(C)(=O)=O)cc2C(=O)N([C@H](C)CO)C[C@H]1C`: the cytotoxicity call is “inactive”. For the compound `COc1ccc(S(=O)(=O)Nc2ccc3c(c2)C(=O)N([C@H](C)CO)C[C@H](C)[C@@H](CN(C)Cc2ccc(Cl)c(Cl)c2)OCCCC[C@@H](C)O3)cc1`, the cytotoxicity call is “active”. As to `COCC(=O)Nc1ccc2c(c1)OC[C@@H](C)N(C(=O)CN1CCOCC1)C[C@@H](C)[C@H](OC)CN(C)C2=O`, the cytotoxicity call was “inactive”. Turning to `C[C@H](CO)N1C[C@H](C)[C@@H](CN(C)Cc2ccccc2)OCCCC[C@H](C)Oc2ccc(NC(=O)Nc3ccccc3)cc2C1=O`, the cytotoxicity call is “inactive”. Take `COc1ccc(S(=O)(=O)N(C)C[C@@H]2OCCCC[C@H](C)Oc3ccc(NC(=O)Nc4c(C)noc4C)cc3C(=O)N([C@@H](C)CO)C[C@H]2C)cc1`: the cytotoxicity call is “inactive”. Take `C[C@@H]1CN([C@@H](C)CO)C(=O)c2cccc(NC(=O)CCCCCC(=O)Nc3ccccc3N)c2O[C@@H]1CN(C)S(=O)(=O)c1cn(C)cn1`: the cytotoxicity call was “inactive”. On to `COc1ccc(C#Cc2cnc3c(c2)C(=O)N([C@H](C)CO)C[C@@H](C)[C@@H](CN(C)C(=O)CN(C)C)O3)cc1`, for which the cytotoxicity call was “inactive”. For `C[C@H]1CCCCO[C@@H](CN(C)C(=O)Nc2ccc(C(F)(F)F)cc2)[C@@H](C)CN([C@@H](C)CO)C(=O)c2cc(N(C)C)ccc2O1`, the cytotoxicity call was “inactive”.

Regarding `COc1ccc(-c2cc(=O)c3c(O)c(OC)c(O[C@H]4O[C@H](CO[C@@H]5O[C@@H](C)[C@H](O)[C@@H](O)[C@H]5O)[C@@H](O)[C@H](O)[C@H]4O)cc3o2)cc1`, the cytotoxicity call is “inactive”. Consider `C[C@@H]1CN([C@@H](C)CO)C(=O)c2cc(NC(=O)Nc3ccccc3)ccc2O[C@@H](C)CCCCO[C@H]1CN(C)Cc1ccncc1`, for which the cytotoxicity call was “inactive”. On to `Cc1ccc(S(=O)(=O)N(C)C[C@@H]2Oc3ccc(NC(=O)Nc4ccc(C(F)(F)F)cc4)cc3CC(=O)N([C@H](C)CO)C[C@H]2C)cc1`, for which the cytotoxicity call was “inactive”. Regarding `COc1ccc(C#Cc2ccc3c(c2)O[C@H](CN(C)C(=O)c2ccccn2)[C@H](C)CN([C@@H](C)CO)S3(=O)=O)cc1`, the cytotoxicity call was “active”. Turning to `CC(C)NC(=O)Nc1ccc2c(c1)C(=O)N([C@H](C)CO)C[C@H](C)[C@H](CN(C)C(=O)Nc1ccccc1)OCCCC[C@H](C)O2`, the cytotoxicity call was “inactive”.

As to `C[C@H](CO)N1C[C@H](C)[C@@H](CN(C)Cc2ccncc2)OCCCC[C@H](C)Oc2ccc(NS(=O)(=O)c3ccc(Cl)cc3)cc2C1=O`, the cytotoxicity call was “inactive”. For `COc1ccc(S(=O)(=O)N(C)C[C@H]2OCCCC[C@@H](C)Oc3ccc(NC(=O)Nc4c(C)noc4C)cc3C(=O)N([C@H](C)CO)C[C@@H]2C)cc1` the value was “inactive”; for `Cc1ccc(S(=O)(=O)Nc2ccc3c(c2)C(=O)N([C@@H](C)CO)C[C@@H](C)[C@@H](CN(C)S(C)(=O)=O)O3)cc1`, “inactive”; for `C[C@@H]1CCCCO[C@H](CN(C)C(=O)Nc2ccc(F)cc2)[C@H](C)CN([C@@H](C)CO)C(=O)c2cc(NC(=O)Nc3ccc4c(c3)OCO4)ccc2O1`, “inactive”. In the case of `C[C@H]1CN([C@@H](C)CO)C(=O)c2cc(NC(=O)Cc3cn(C)c4ccccc34)ccc2O[C@H]1CN(C)Cc1ccc(-c2ccccc2)cc1`, the cytotoxicity call was “inactive”.

For the compound `C[C@H]1CN([C@@H](C)CO)C(=O)c2cc(NC(=O)Cn3cnnn3)ccc2O[C@H]1CN(C)S(=O)(=O)c1ccc(Cl)cc1`, the cytotoxicity call is “inactive”. For `COc1ccc(S(=O)(=O)Nc2ccc3c(c2)C(=O)N([C@@H](C)CO)C[C@@H](C)[C@@H](CN(C)C(=O)Nc2cccc4ccccc24)OCCCC[C@H](C)O3)cc1` the value was “inactive”; for `COc1ccccc1C#Cc1ccc2c(c1)O[C@@H](CN(C)Cc1ccncc1)[C@@H](C)CN([C@@H](C)CO)S2(=O)=O`, “inactive”; for `COc1ccc(S(=O)(=O)Nc2ccc3c(c2)C(=O)N([C@H](C)CO)C[C@H](C)[C@H](CN(C)C(=O)Nc2ccc4c(c2)OCO4)OCCCC[C@H](C)O3)cc1`, “inactive”. For `C=CC[C@@H](CC(=O)N(CCO)Cc1ccccc1)C(=O)N[C@@H](COC(=O)[C@H](CC=C)CC(=O)OC(C)(C)C)Cc1c[nH]c2ccccc12` the value was “inactive”. `O=S(=O)(NCc1ccco1)N1CCOCC1`: the cytotoxicity call is “inactive”. Regarding `C[C@H]1CN([C@@H](C)CO)C(=O)CCCn2nncc2CO[C@H]1CN(C)S(=O)(=O)c1ccc(C#N)cc1`, the cytotoxicity call was “inactive”. For `C[C@H](CO)N1C[C@H](C)[C@H](CN(C)CC2CCCCC2)Oc2ccc(NC(=O)Cc3cn(C)c4ccccc34)cc2CC1=O` the value was “inactive”; for `Cc1noc(C)c1NC(=O)N(C)C[C@@H]1OCCCC[C@H](C)Oc2ccc(NC(=O)Nc3ccc4c(c3)OCO4)cc2C(=O)N([C@H](C)CO)C[C@@H]1C`, “inactive”. Turning to `C[C@H](CO)N1C[C@H](C)[C@H](CN(C)S(=O)(=O)c2cccs2)Oc2ccc(NS(=O)(=O)c3ccccc3)cc2CC1=O`, the cytotoxicity call is “inactive”.

On to `C[C@@H]1CCCCO[C@@H](CN(C)CC2CCCCC2)[C@@H](C)CN([C@H](C)CO)C(=O)c2cc(NC(=O)Nc3ccc(C(F)(F)F)cc3)ccc2O1`, for which the cytotoxicity call was “active”. For `COc1ccc(CN(C)C[C@@H]2OCCCC[C@@H](C)Oc3ccc(NS(=O)(=O)c4ccc(Cl)cc4)cc3C(=O)N([C@H](C)CO)C[C@H]2C)cc1`, the cytotoxicity call is “inactive”. `Cc1noc(C)c1NC(=O)N(C)C[C@@H]1Oc2c(NS(=O)(=O)c3cn(C)cn3)cccc2C(=O)N([C@H](C)CO)C[C@@H]1C`: the cytotoxicity call is “inactive”. Take `COc1ccc(C#Cc2ccc3c(c2)[C@H]2[C@H](CCN2C(=O)Nc2ccc(C(F)(F)F)cc2)[C@H](CO)N3C)cc1`: the cytotoxicity call was “inactive”. For `C[C@@H]1CN([C@@H](C)CO)C(=O)c2cccc(NS(C)(=O)=O)c2O[C@@H]1CN(C)Cc1ccc(C(F)(F)F)cc1`, the cytotoxicity call is “inactive”. For `C[C@@H]1CN([C@@H](C)CO)C(=O)c2cc(NC(=O)Nc3ccc(C(F)(F)F)cc3)ccc2O[C@@H](C)CCCCO[C@H]1CN(C)C(=O)Nc1cccc2ccccc12` the value was “inactive”; for `Cc1noc(C)c1NC(=O)N(C)C[C@@H]1OCCCC[C@@H](C)Oc2ccc(NC(=O)Nc3ccc(F)cc3)cc2C(=O)N([C@H](C)CO)C[C@@H]1C`, “inactive”; for `CC(C)NC(=O)Nc1ccc2c(c1)C(=O)N([C@@H](C)CO)C[C@H](C)[C@@H](CN(C)S(=O)(=O)c1ccc(F)cc1)O2`, “inactive”. Take `C[C@@H]1CCCCO[C@H](CN(C)CC2CCCCC2)[C@@H](C)CN([C@H](C)CO)C(=O)c2cc(NC(=O)Nc3ccc(F)cc3)ccc2O1`: the cytotoxicity call is “inactive”. For the compound `C[C@H](CO)N1C[C@H](C)[C@@H](CN(C)S(C)(=O)=O)Oc2ccc(NC(=O)Cn3cnnn3)cc2CC1=O`, the cytotoxicity call was “inactive”. `COc1ccc(S(=O)(=O)Nc2ccc3c(c2)CC(=O)N([C@@H](C)CO)C[C@H](C)[C@H](CN(C)S(=O)(=O)c2cccs2)O3)cc1`: the cytotoxicity call is “inactive”. In the case of `COc1ccc(COC[C@]23N=C4SCCCN4[C@H](c4ccccc4O2)[C@H]3COC(=O)c2ccccc2)cc1`, the cytotoxicity call is “inactive”.

Turning to `CNCc1cccc2ccccc12`, the cytotoxicity call was “inactive”. For the compound `C[C@@H]1CN([C@H](C)CO)C(=O)c2cccc(NC(=O)Nc3ccccc3)c2O[C@H]1CN(C)Cc1ccc(C(F)(F)F)cc1`, the cytotoxicity call was “active”.
